Measurements taken from PubChem BioAssay (Tox21).
Unmarked numbers belong to inactive results. Activity calls are given as the source filed them. Unless noted, the call rests on the fitted dose curve.

tested on: thyroid hormone receptor (rat, GH3 cells); test: qHTS assay to identify small molecule agonists of the thyroid receptor (TR) signaling pathway (AID 743066); details: GH3.TRE-Luc cells, TR agonist luciferase, 24 h; series mostly up to 83.9 µM; activation: at the top concentration
On the % scale 0 is the no-effect control and ±100 the full control effect.

Structure (SMILES)	activation	Potency
ClCCCCl	1.34% [at 95.2 µM]	
CC[C@H](N)c1ccccc1	-0.401%	
COC(=O)[C@@H](N)CCCN/C(N)=N/[N+](=O)[O-]	1.52%	
CCOC(=O)c1ncn2c1CN(C)C(=O)c1c(I)cccc1-2	-3.17%	
CCN[C@@H](C)Cc1cccc(C(F)(F)F)c1	-2.53%	
CCN(CC)CCOC(=O)C(O)(c1ccccc1)c1ccccc1	0.767%	
BrCCc1ccccc1	0.035% [at 95.2 µM]	
CCC(=O)OC1(c2ccccc2)CCN(C)CC1	-1.93% [at 95.2 µM]	
C[C@@H](N)[C@@H](O)c1ccccc1	0.638% [at 39.4 µM]	
CCNc1nc(NCC)nc(SC)n1	-0.224%	
CCNc1nc(Cl)nc(NC(C)(C)C)n1	0.867%	
CCOC(=O)N(C)N=O	0.0039%	
OCC(Cl)CCl (stereo not drawn)	0.0865%	
CCCOc1nn(C(=O)NS(=O)(=O)c2ccccc2C(=O)OC)c(=O)n1C	1.77%	
CCN[C@@H](C)Cc1ccccc1	-1.42% [at 95.2 µM]	
ClCCCCCCCl	0.416%	
CCOC(=O)CC(SP(=S)(OC)OC)C(=O)OCC (stereo not drawn)		inactive
C=C(C)[C@H]1CN[C@H](C(=O)O)[C@H]1CC(=O)O	0.174%	
CC(C)(C)C(=O)Cl	0.435% [at 95.2 µM]	

Structure (SMILES)	activation	Potency
CCCCOC(C)=O	0.35% [at 95.2 µM]	
CNC(=O)Oc1cc(C)c(N(C)C)c(C)c1	-3.5%	
CCN(CC)C1CCCCC1	0.721%	
O=S1(=O)OCCO1	0.174% [at 95.2 µM]	
CCOP(=S)(OCC)SCCl	1.39%	
COc1ccccc1OC	4.52%	
Clc1nc(Cl)nc(Nc2ccccc2Cl)n1	5.28%	
CN1COCN(Cc2cnc(Cl)s2)/C1=N\[N+](=O)[O-]	1.36%	
CCOP(=S)(OCC)Oc1ccc(Cl)cc1Cl	-2.27%	
CCC1(c2ccccc2)C(=O)N(COC)C(=O)N(COC)C1=O	1.02%	
O=P(O)(O)c1ccccc1	-0.0727%	
CCOC1Oc2ccc(OS(C)(=O)=O)cc2C1(C)C (stereo not drawn)	0.46%	
CCCCS(=O)(=O)Cl	-0.174%	
Clc1ccc(C(Cl)(Cl)Cl)cn1	-0.0253%	
O=C(Cl)c1ccccc1	0.0365% [at 95.2 µM]	
BrCC1CO1 (stereo not drawn)	0.12% [at 95.2 µM]	
NCCOS(=O)(=O)O	1.11%	
CN(C)C1CCCCC1	1.12%	
CN=CNc1ccc(C)cc1C	0.645%	

molecular target: Estrogen receptor (Homo sapiens) (UniProt P03372); test: qHTS assay to identify small molecule antagonists of the estrogen receptor alpha (ER-alpha) signaling pathway (AID 743069; active means well fitted curve in the direction sought with a large enough effect in the signal ratio in the repeat runs, not every such curve was filed as active; inconclusive means weak or mixed curves, or effect the other way; inactive means no such curve, though single readings can be large or run the other way; the % refers to the signal ratio); details: HEK293 ER-alpha-UAS-bla, beta-lactamase ratio, antagonist mode; series mostly up to 69.4 µM; activity, negative = inhibition: at the top concentration
Outline: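 ER-alpha-UAS-bla GripTite HEK293 line; 2% charcoal-stripped FBS overnight; plated, 4 hr 37C/5% CO2; cpd in DMSO + 17beta-estradiol, 18 hr 37C; LiveBLAzer B/G FRET substrate 2 hr RT; fluorescence intensity.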

Estrogen receptor (Homo sapiens), sequence (P03372 whole entry, looked up): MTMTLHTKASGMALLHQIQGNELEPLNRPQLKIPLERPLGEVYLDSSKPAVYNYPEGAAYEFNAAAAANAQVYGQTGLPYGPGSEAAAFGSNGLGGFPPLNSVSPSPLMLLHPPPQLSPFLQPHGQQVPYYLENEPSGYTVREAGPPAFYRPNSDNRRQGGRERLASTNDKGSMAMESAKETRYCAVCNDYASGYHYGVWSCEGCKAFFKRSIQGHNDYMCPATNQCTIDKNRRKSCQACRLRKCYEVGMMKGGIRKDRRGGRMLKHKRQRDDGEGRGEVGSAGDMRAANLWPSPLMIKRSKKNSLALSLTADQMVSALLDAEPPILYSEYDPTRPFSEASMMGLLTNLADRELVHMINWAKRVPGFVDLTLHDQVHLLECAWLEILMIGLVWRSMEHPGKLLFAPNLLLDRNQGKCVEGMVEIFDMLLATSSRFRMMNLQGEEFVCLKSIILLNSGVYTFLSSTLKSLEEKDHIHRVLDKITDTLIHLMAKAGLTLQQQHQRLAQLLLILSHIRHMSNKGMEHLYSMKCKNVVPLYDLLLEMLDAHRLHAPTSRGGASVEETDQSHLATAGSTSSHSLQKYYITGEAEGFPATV

Structure (SMILES)	activity, negative = inhibition
CCOC(=O)c1ncn2c1CN(C)C(=O)c1c(I)cccc1-2	11.5%
CCN[C@@H](C)Cc1cccc(C(F)(F)F)c1	32.5%
C=C(C)[C@H]1CN[C@H](C(=O)O)[C@H]1CC(=O)O	-4.3%
CC(C)(C)C(=O)Cl	-2.2% [at 79.1 µM]
CCCCOC(C)=O	5.67% [at 79.1 µM]
CCN(CC)C1CCCCC1	6.9%
CCOP(=S)(OCC)SCCl	18.6%
COc1ccccc1OC	23.6%
CCOP(=S)(OCC)Oc1ccc(Cl)cc1Cl	16.9%
O=P(O)(O)c1ccccc1	9.13%
CCOC1Oc2ccc(OS(C)(=O)=O)cc2C1(C)C (stereo not drawn)	-8.38%
CC[C@H](O)C(C[C@H](C)N(C)C)(c1ccccc1)c1ccccc1	-20.2% [at 79.1 µM]
Clc1ccc(C(Cl)(Cl)Cl)cn1	-16.3%
O=C(Cl)c1ccccc1	-6.47% [at 79.1 µM]
BrCC1CO1 (stereo not drawn)	-6.19% [at 79.1 µM]
CN(C)C1CCCCC1	3.92%
CN=CNc1ccc(C)cc1C	-5.51%

tested on: not listed separately; test: qHTS assay to identify small molecule antagonists of the estrogen receptor alpha (ER-alpha) signaling pathway - cell viability counter screen (AID 743074); details: ERalpha-bla HEK293 viability, CellTiter-Glo luminescence, 18 h; series mostly up to 69.4 µM; activity, negative = cytotoxicity: at the top concentration;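 further: HEK293 cells carrying ER-alpha-UAS-bla reporter stimulated with 17beta-estradiol; nearly all actives have a fitted effect of over 45% in size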

Structure (SMILES)	activity, negative = cytotoxicity
ClCCCCl	-9.44% [at 79.1 µM]
COC(=O)[C@@H](N)CCCN/C(N)=N/[N+](=O)[O-]	1.39%
CCOC(=O)c1ncn2c1CN(C)C(=O)c1c(I)cccc1-2	-8.87%
CCN[C@@H](C)Cc1cccc(C(F)(F)F)c1	9.56%
CCN(CC)CCOC(=O)C(O)(c1ccccc1)c1ccccc1	-10.1%
BrCCc1ccccc1	-8.47% [at 79.1 µM]
CCC(=O)OC1(c2ccccc2)CCN(C)CC1	-3.66% [at 79.1 µM]
C[C@@H](N)[C@@H](O)c1ccccc1	10.9% [at 32.6 µM]
CCNc1nc(NCC)nc(SC)n1	17.8%
CCNc1nc(Cl)nc(NC(C)(C)C)n1	2.11%
CCOC(=O)N(C)N=O	35.8%
OCC(Cl)CCl (stereo not drawn)	5.74%
CCN[C@@H](C)Cc1ccccc1	-4.43% [at 79.1 µM]
ClCCCCCCCl	17.6%
CCOC(=O)CC(SP(=S)(OC)OC)C(=O)OCC (stereo not drawn)	14.9%
C=C(C)[C@H]1CN[C@H](C(=O)O)[C@H]1CC(=O)O	-9.77%
CC(C)(C)C(=O)Cl	-11.5% [at 79.1 µM]

Structure (SMILES)	activity, negative = cytotoxicity
CCCCOC(C)=O	4.05% [at 79.1 µM]
CNC(=O)Oc1cc(C)c(N(C)C)c(C)c1	-10.2%
CCN(CC)C1CCCCC1	-11%
O=S1(=O)OCCO1	-2.18% [at 79.1 µM]
CCOP(=S)(OCC)Oc1ccc(Cl)cc1Cl	7.62%
CCC1(c2ccccc2)C(=O)N(COC)C(=O)N(COC)C1=O	7.97%
O=P(O)(O)c1ccccc1	6%
N#CC(Br)(Br)C(N)=O	-6.98%
CCCCS(=O)(=O)Cl	11.5%
CC[C@H](O)C(C[C@H](C)N(C)C)(c1ccccc1)c1ccccc1	-13.4% [at 79.1 µM]
Clc1ccc(C(Cl)(Cl)Cl)cn1	-7.58%
O=C(Cl)c1ccccc1	4.85% [at 79.1 µM]
BrCC1CO1 (stereo not drawn)	30.2% [at 79.1 µM]
NCCOS(=O)(=O)O	26.1%
CN(C)C1CCCCC1	14%
CN=CNc1ccc(C)cc1C	11.6%

molecular target: Estrogen receptor (Homo sapiens) (UniProt P03372); test: qHTS assay to identify small molecule agonists of the estrogen receptor alpha (ER-alpha) signaling pathway (AID 743075); details: HEK293 ER-alpha-UAS-bla, beta-lactamase FRET ratio, 18 h; series mostly up to 70.1 µM; activation: at the top concentration;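 further: HEK293 GripTite cells with ER-alpha and UAS-driven beta-lactamase reporter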; further: potency means the concentration at half of the fitted maximal effect

Structure (SMILES)	activation	Potency
CC[C@H](N)c1ccccc1	0.474%	
CCOC(=O)c1ncn2c1CN(C)C(=O)c1c(I)cccc1-2	-2.97%	
CCN[C@@H](C)Cc1cccc(C(F)(F)F)c1	0.909%	
CCN(CC)CCOC(=O)C(O)(c1ccccc1)c1ccccc1	-0.555%	
CCNc1nc(NCC)nc(SC)n1	-2.54%	
CCNc1nc(Cl)nc(NC(C)(C)C)n1		61.6 µM [inconclusive] (active)
OCC(Cl)CCl (stereo not drawn)	-2.07%	
CCN[C@@H](C)Cc1ccccc1	-0.94% [at 79.1 µM]	
CCOC(=O)CC(SP(=S)(OC)OC)C(=O)OCC (stereo not drawn)		inactive
C=C(C)[C@H]1CN[C@H](C(=O)O)[C@H]1CC(=O)O	1.5%	
CC(C)(C)C(=O)Cl	0.792% [at 79.1 µM]	
CCCCOC(C)=O	-0.739% [at 79.1 µM]	
CCN(CC)C1CCCCC1	-0.248%	
CCOP(=S)(OCC)SCCl	-1.39%	
COc1ccccc1OC	-2.18%	
Clc1nc(Cl)nc(Nc2ccccc2Cl)n1	0.0911%	
CCOP(=S)(OCC)Oc1ccc(Cl)cc1Cl	5.32%	
O=P(O)(O)c1ccccc1	2.06%	
CC[C@H](O)C(C[C@H](C)N(C)C)(c1ccccc1)c1ccccc1	-1.52% [at 79.1 µM]	
Clc1ccc(C(Cl)(Cl)Cl)cn1	-1.89%	
O=C(Cl)c1ccccc1	-1.08% [at 79.1 µM]	
BrCC1CO1 (stereo not drawn)	1.73% [at 79.1 µM]	
NCCOS(=O)(=O)O	0.803%	
CN(C)C1CCCCC1	5.94%	
CN=CNc1ccc(C)cc1C	-1.64%	
